# CaV13 FRET inh = Primary screen for inhibitors of IQ motif and Ca2+-dependent inactivation inhibitor domain binding in CACNA1D, Förster resonance energy transfer in living cells, …; HEK cells, CFP/YFP FRET ICDI-IQ, plate reader, 10 min; percent FRET-ratio fall versus neutral wells; inhibition, % at 12.3 µM; 340,000 tested, 0.098% active; AID 743397;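 active = mean replicate inhibition of at least 30% and at least 1% of replicates passing that level; inconclusive = only one of the two criteria is met; inactive = neither criterion is met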
# PfM18AAP inh = PfM18AAP inhibitors, malaria aminopeptidase, primary screen, biochemical, QFRET, recombinant enzyme; M18 aspartyl aminopeptidase (Plasmodium falciparum 3D7); H-Glu-NHMec fluorogenic cleavage; inhibition, % at 7.35 µM; 290,000 tested, 1.2% active; AID 1822, 2009;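 active = inhibition above the campaign mean inhibition over all tested compounds plus 3 SD, cut at about 28% in these data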
# IDE act = human IDE activators in live cells, primary screen, fluorescence polarization, HEK cells, FAbeta-B substrate. Insulin-degrading enzyme (Homo sapiens), P14735. FAbeta-B cleavage; 0% vehicle, 100% cell-free pure enzyme wells. activation, % at 5.96 µM. 340,000 tested, 0.073% active;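 active = activation above the mean of all tested compounds plus 3 SD, set per screening campaign, cut at about 17% in these data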
# PolyA inh = polyadenylation inhibitors in yeast reporter cells, primary screen, luminescence, S. cerevisiae; S. cerevisiae SKY197-pL101 polyadenylation reporter, beta-gal luminescence; efflux-impaired pdr1/pdr3 knockout yeast; score 100 = 6 SD above DMSO; activity score, % at 12 µM; 300,000 tested, 0.02% active;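 active = lowest replicate activity score at least 50, where 100 means six control SD above control mean; inconclusive = lowest score under 50 but half or more replicates reach 50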;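 also: yeast exposed to compound for 9 h at 30 °C; higher score means more reporter readthrough which indicates perturbed polyadenylation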
# IDE inh = human IDE inhibitors in live cells, primary screen, fluorescence polarization, HEK cells, FAbetaB substrate; 320,000 tested, 0.41% active; Insulin-degrading enzyme (Homo sapiens), P14735; inhibition, % at 5.59 µM; AID 434962, 2010; FAbetaB cleavage;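 active = percent inhibition above the average of all tested compounds plus 3 SD, set per screening campaign, cut at about 16% in these data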;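 also: IDE supplied by intact live HEK cells; FP after avidin binding of uncleaved biotin substrate so inhibition keeps polarization high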
# ALR H2O2 inh = inhibitors of human ALR sulfhydryl oxidase, primary screen, biochemical, H2O2 detection, HRP-luminol luminescence, single point; FAD-linked sulfhydryl oxidase ALR (Homo sapiens), P55789; purified ALR, DTT oxidation; inhibition, % (concentration not given with the values); 290,000 tested, 3.8% active; AID 485317, 2010;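 active = mean replicate inhibition above about 79%, with every replicate also reaching it, limit read from the data; inconclusive = only one of the two criteria met; inactive = mean below limit and not every replicate reaching it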
# Numbers stand for hits; n = inactive; u = inconclusive; x = not tested or not shown. Rows were chosen to be rich in hits. Some 4.1% of all compounds tested hit in one or more screens of this group.
SMILES,CaV13 FRET inh,PfM18AAP inh,IDE act,PolyA inh,IDE inh,ALR H2O2 inh
COc1ccc(C2c3[nH]c4ccccc4c3C[C@H]3C(=O)N(c4ccccc4C(=O)N4CCC[C@@H]4C(=O)O)C(=O)N23)cc1 (some centres undefined),x,x,n,x,n,x
CC(C)CC(NC(=O)OC(C)(C)C)c1cn([C@@H](Cc2ccc(O)cc2)C(=O)N2CCN(C(=O)OC(C)(C)C)CC2)nn1 (some centres undefined),n,n,n,n,n,n
COc1ccc(CCC(=O)N2CCN(c3ccc(OC)cc3)CC2)cc1,x,n,n,n,x,x
COc1ccc(CCNC(=O)CC2SC(=NCc3ccccc3)NC2=O)cc1 (centres undefined),n,n,n,n,n,n
CCNC(=O)c1cc2c(=O)n3cccc(C)c3nc2n(Cc2ccc(C)cc2)c1=N,55.1,n,n,n,n,n
Oc1ccc(/C=N/NC(=S)Nc2cccnc2)cc1,n,31,n,n,n,99
CCc1nc(SCc2ccc(F)cc2)[nH]c(=O)c1C#N,n,n,n,x,n,98
Cc1ccccc1CSCC(=O)N1CCN(c2ccccc2)CC1,n,n,n,n,n,99
CSc1ccc(CNC(=O)C2CCC(=O)N(Cc3cccc(F)c3)C2)cc1 (centres undefined),n,n,n,n,x,n
COC(=O)C1=C(C(=O)OC)[C@@H]2N(C)c3ccc(OC)cc3[C@@]23C[C@@H](C(=O)OC)N=C3N1,n,x,n,n,n,77
Brc1cccc(CNc2nc3ccccc3n2CCN2CCOCC2)c1,n,n,n,n,n,n
Cc1ccc(C2C(C#N)=C(N)Oc3cc(N)ccc32)cc1 (centres undefined),n,n,n,n,n,95.9
CCOc1ccc(S(=O)(=O)N2CC(=O)Nc3ccccc32)cc1,n,n,n,n,n,n
C=CCN=C1NC(c2cccc(Cl)c2)C(C(=O)OC)=C(C)N1Cc1ccc(C(F)(F)F)cc1 (centres undefined),n,x,x,x,x,x
CCCCn1c(CCCNC(=O)c2ccco2)nc2ccccc21,n,n,n,n,n,n
CCCCc1c(O)nc(SCC(=O)c2ccccc2)n(-c2ccccc2OC)c1=O,n,n,n,n,n,98.7
COc1cccc(-c2nc(CCl)cs2)c1,n,n,n,n,n,99
CCCN1CNc2c(c(=O)[nH]c(=S)n2-c2ccc(Cl)cc2)C1,n,n,n,x,n,n
CCOc1ccc(C2/C(=C(/O)c3ccc4c(c3)CC(C)O4)C(=O)C(=O)N2CCCn2ccnc2)cc1OCC (centres undefined),n,n,n,n,n,n
COc1ccc(C(=O)NC(Nc2ccc(C)cc2)C(Cl)(Cl)Cl)cc1 (centres undefined),n,n,n,n,n,n
Cc1ccc([N+](=O)[O-])cc1S(=O)(=O)Nc1ccc(N2CCOCC2)cc1,n,n,n,n,n,99
O=C(O)CNC(=O)CC1S/C(=N/N=C2/NC(=O)CS2)NC1=O (centres undefined),n,n,n,n,n,90.4
O=C(CN(c1ccccc1)S(=O)(=O)c1ccccc1)Nc1ccccc1C(=O)NCc1ccco1,n,n,n,n,n,n
CCC(=O)c1ccc(N2CCN(C(=O)c3ccccc3)CC2)c(F)c1,n,n,n,n,n,x
COc1ccc(S(=O)(=O)NCc2ccccn2)cc1NC(=O)c1ccccc1F,n,n,n,n,n,n
SMILES,CaV13 FRET inh,PfM18AAP inh,IDE act,PolyA inh,IDE inh,ALR H2O2 inh
O=c1c(Cl)c(N2CCN(c3ccc(F)cc3)CC2)cnn1C12CC3CC(CC(C3)C1)C2,n,n,n,n,n,77
Nc1nc(-c2ccc3c(c2)CCO3)cs1,n,n,n,n,n,97
Cc1cc(N)ccc1N1CCCC1,x,n,n,n,n,98
Cc1cc(NC(=O)CSc2ccc(F)cc2)no1,n,n,n,n,n,x
CC(=O)Nc1ccc(SCC(=O)Nc2cc(C(C)(C)C)nn2-c2ccccc2)cc1,n,n,n,n,n,89.4
CN(C)c1ccc(NC(=S)c2ccccn2)cc1,n,n,n,n,n,97.6
CSc1nnc2c(n1)c(C)nn2-c1cccc(C)c1,n,n,n,n,n,95
Cc1scc(-c2n[nH]c(=S)n2C(C)c2ccccc2)c1C (centres undefined),n,n,n,n,n,83
CCCN1CCN(CCCNC(=O)c2ccc3c(Cl)c4c(nc3c2)CCCC4)CC1,n,n,n,n,n,n
Cn1cnc(S(=O)(=O)N2CCN(c3ccc(F)cc3)CC2)c1,n,n,x,n,n,n
COc1cccc(/C=N/NC(=S)Nc2cccc(S(=O)(=O)N(C)C)c2)c1,n,n,n,n,n,n
Cc1cc(N2CCOCC2)nc2ccc(NC(=S)NCc3ccc4c(c3)OCO4)cc12,n,n,n,n,n,98.8
Cc1cc(C)c(O)c(-c2cc(C(=O)Nc3c(C)n(C)n(-c4ccccc4)c3=O)[nH]n2)c1,n,n,n,n,n,98.6
CCCc1nnc(SCC(=O)N2CCCCC2C)n1CCOC (centres undefined),n,n,n,n,n,n
COCCNC(=O)c1onc(CCl)c1C(=O)OC,n,n,n,n,n,n
CCCCNc1ccc2c3c(cccc13)C(=O)N(CCCC)C2=O,n,n,45,n,x,x
COC(=O)c1ccc(/C=N/Nc2nc(-c3ccc(C)cc3)cs2)cc1,x,n,n,n,n,x
O=C(CN(Cc1ccccc1)C(=O)c1cccc([N+](=O)[O-])c1)Nc1c(Cl)cc(Cl)cc1Cl,n,n,n,n,n,n
CCSCC(C)(C)n1[nH]c2ccccc2c1=O,n,x,x,x,x,x
O=C(OCc1cc2ccccc2[nH]c1=O)c1cccc([N+](=O)[O-])c1,n,n,n,n,n,x
CCCN1C(=O)/C(=C/c2c(NCCCOCC)nc3c(C)cccn3c2=O)SC1=S,n,n,n,x,x,x
C=CC(C)n1c(Br)nc2c1c(=O)[nH]c(=O)n2C (centres undefined),n,n,n,n,n,n
C=CCN1CC(O)=C(c2nc3ccccc3[nH]2)C1=N,n,n,n,n,n,83.5
CCOC(=O)C1=NOC2(C1)C(=O)Nc1c(Cl)cccc12 (centres undefined),n,x,x,x,x,x
CCOC(=O)C(=O)NNc1ccccc1C,n,n,n,n,n,98.4

# Source: PubChem BioAssay
